Measured values from PubChem BioAssay (NCATS).
Where “and” joins values, the source holds several entries; their conditions need not be identical. Identical values can stand only once. Inconclusive results are not listed. Calls of active or inactive are those of the source. Unless noted, calls come from the whole dose curve; as a rule, active = well fitted curve in the direction sought with a large enough effect; inconclusive = small, poorly fitted or top-dose-only effect, or another doubt; inactive = no such curve, though single readings can be large; an effect the other way counts as inactive or inconclusive.

Assays:
[1] = Cell Viability - BJ (AID 421; calls by dose curve;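 note: potency is the fitted concentration of half-maximal effect; cells exposed to compound for 40 hours at 37 °C before readout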); conditions: BJ fibroblast viability, qHTS
In short: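 Cytotoxicity in human BJ foreskin fibroblasts is scored as loss of cellular ATP after a 40-hour exposure, measured by luciferase luminescence. Controls are DMSO and 100 uM tamoxifen.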

[2] = Cell Viability - Jurkat (AID 426;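 active = dose-dependent loss of cell ATP signal giving a full or clear fitted curve, ranked by lower potency value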;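 note: potency is the fitted concentration of half-maximal effect; cells exposed to compound for 40 hours at 37 °C before ATP read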); conditions: qHTS
In short: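 Cells of the human T-cell leukemia line Jurkat (E6-1) are seeded at 5000 per well, treated with compound across a concentration range for 40 hours at 37 °C, then lysed with CellTiter-Glo; luminescence reports ATP.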

[3] = Cell Viability - MRC5 (AID 434; calls by dose curve;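 note: potency is the fitted concentration of half-maximal effect; potency reflects cytotoxicity seen as loss of intracellular ATP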); conditions: MRC5 lung fibroblast viability, qHTS
In short: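 Decrease in intracellular ATP, quantified by luciferase light output, reflects compound toxicity toward MRC5 cells exposed for 40 hr in complete culture medium. Concentration-response curves, scaled between DMSO and 100 uM tamoxifen, gave AC50 values.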

[4] = Cell Viability - SK-N-SH (AID 435; calls by dose curve; note: potency is the fitted concentration of half-maximal effect); conditions: SK-N-SH neuroblastoma cell viability qHTS
In short: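 qHTS cytotoxicity: CellTiter-Glo ATP luminescence after 40 h compound exposure of human neuroblastoma SK-N-SH cells at 37 °C. AC50 derived by Hill-equation fitting, with DMSO as basal and 100 uM tamoxifen as full inhibition.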

[5] = target: Mitogen-activated protein kinase 10 (Mus musculus) (UniProt Q61831); assay: JNK3 AlphaScreen Assay (AID 530; active = well fitted curve in either direction with a large enough effect, not every such curve was filed as active;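 note: kinase came from lysate of stimulated human HepG2 cells; signal reports phosphorylation of biotinylated GST-cJun 1-79 at Ser73 with 10 µM ATP; % is set by controls: 0 for no effect and ±100 for the full control effect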); conditions: JNK3 lysate, c-Jun phosphorylation; series mostly up to 57.1 µM
In short: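 Phosphorylation of biotinylated GST-cJun(1-79) at Ser73 is measured by AlphaScreen proximity luminescence. Enzyme is JNK3 in HepG2 lysates activated with interleukin-1beta and tumor necrosis factor alpha; ATP is 10 uM final.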

[6] = Cell Viability - Renal Proximal Tubule (AID 545); conditions: renal proximal tubule cells viability; activity change, negative = cytotoxicity: at 91.7 µM (top of the series) unless noted; note: nearly all actives have a fitted effect of over 40% in size; note: potency is the fitted concentration of half-maximal effect;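 for activity change, negative = cytotoxicity: 0% = DMSO only and -100% = 100 µM tamoxifen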
In short: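 Viability taken as intracellular ATP (CellTiter-Glo luminescence) after 40 hr, 37 °C compound treatment of primary proximal tubule cells from rat kidney, 1000 cells/well; Hill-equation fits of qHTS concentration-response data gave AC50.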

[7] = Cell Viability - Mesenchymal (AID 546); conditions: mesenchymal cells viability, qHTS; activity change, negative = cytotoxicity: at 91.7 µM (top of the series);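 note: cells exposed to compound for 40 hours before reading; 0% = DMSO only and -100% = 100 µM tamoxifen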
In short: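 In this qHTS cytotoxicity format, glomerulus-derived human mesenchymal kidney cells received compound for 40 hr, then luciferase-based ATP quantitation. Concentration-response data were fitted with the Hill equation.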

[8] = Cellular Toxicity (caspase-3) HUV-EC-C (AID 656); conditions: HUV-EC-C cells, caspase-3 activation (apoptosis), vehicle = 0, 100 µM tamoxifen = 100%; series mostly up to 92.2 µM;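 note: 0% = DMSO basal and 100% = 100 µM tamoxifen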
In short: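 Luminescent Caspase-Glo 3/7 readout after 16 h, 37 °C compound exposure of HUV-EC-C endothelial cells, 1000 per well, complete medium. AC50 derived by Hill fitting, with DMSO as baseline and 100 uM tamoxifen as full activation.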

[9] = Cellular Toxicity (caspase-3) N2a (AID 665); conditions: N2a cells, luminescence, normalized: DMSO 0%, 10 µM staurosporine 100%; series mostly up to 92.2 µM;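 note: compound exposure lasted 16 h at 37 °C before readout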
In short: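 Caspase-3/7 activation, measured as increased luminescence from aminoluciferin release, is quantified in mouse N2a cells exposed to compounds for 16 h. Values are normalized to DMSO and 10 uM staurosporine, with AC50 derived by Hill modelling.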

[10] = target: Cytochrome P450 3A4 (Homo sapiens) (UniProt P08684); assay: qHTS Assay for Inhibitors and Substrates of Cytochrome P450 3A4 (AID 884); conditions: recombinant CYP3A4, Luciferin-PPXE luminescence; series mostly up to 57.1 µM; note: nearly all actives have a fitted effect of over 50% in size; note: potency is the fitted concentration of half-maximal effect
In short: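 Luminescent readout of luciferin produced by CYP3A4 (20 nM) dealkylation of Luciferin-PPXE, 25 uM (its KM). NADPH-driven reaction ran 60 min at RT after 10 min compound preincubation; data scaled to 57 uM ketoconazole as 100% inhibition.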

[11] = Cell Viability - LYMP1-003 - Assay at 24 hr (AID 963); conditions: LYMP1-003 lymphoblastoid cell viability; series mostly up to 92.2 µM;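 note: plate controls were DMSO only for no effect and tetraoctylammonium bromide positive control for full effect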
In short: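 Cytotoxicity is scored as a concentration-dependent fall in ATP-linked luciferase signal in human lymphoblastoid LYMP1-003 cells treated 24 hr at 37 C in complete culture medium.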

[12] = Cell Viability - LYMP2-003 (AID 965); conditions: LYMP2-003 lymphoblastoid cell viability; series mostly up to 92.2 µM;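 note: cells exposed to compounds for 24 h before reading; nearly all actives have a fitted effect of over 50% in size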; note: potency is the fitted concentration of half-maximal effect;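 for activity change, negative = cytotoxicity: 0% = DMSO only and full effect = 92 µM tetraoctylammonium bromide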
In short: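 CellTiter-Glo luminescence quantified ATP loss after 24 h compound treatment of LYMP2-003 lymphoblastoid cells at 37 C. Titration series were fitted with the standard Hill equation to give AC50.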

[13] = qHTS assay for environmental chemicals that activate the Aryl hydrocarbon Receptor (AhR) signaling pathway (AID 651777); conditions: 1A2-DRE human hepatoma cells, luciferase, 24 h; activation: stronger effect = higher value; note: nearly all actives have a fitted effect of over 15% in size; note: potency is the fitted concentration of half-maximal effect; for activation: % of control where 0% means no effect
In short: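 Measured luciferase activity, read 30 min after One-Glo addition at room temperature, from human hepatoma cells bearing a dioxin response element–CYP1A2 promoter reporter and exposed to compound for 24 hr at 37 C.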

[14] = target: Cytochrome P450 1A2 (Homo sapiens) (UniProt P05177); assay: p450-cyp1a2 (AID 410; calls by dose curve; note: potency is the fitted concentration of half-maximal effect); conditions: recombinant CYP1A2, luciferin-ME demethylation, luminescence; series mostly up to 57 µM
In short: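 O-Demethylation of luciferin 6' methyl ether by human CYP1A2 is monitored as luciferase luminescence. Substrate sits at Km (100uM); enzyme is 20nM. Values are scaled to 57 uM furafylline as maximal inhibition.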

[15] = target: Glucocorticoid receptor (Homo sapiens) (UniProt P04150); assay: GR-GFP Redistribution (AID 450;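 active = compounds whose dose series gives a full or clear partial fitted curve of increased nuclear translocation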; note: potency is the fitted concentration of half-maximal effect); conditions: U2OS GR-GFP nuclear translocation, laser cytometry, 2 h
[16] = target: Glucocorticoid receptor (Homo sapiens) (UniProt P04150); assay: GR-EFC Redistribution (AID 451; calls by dose curve; note: potency is the fitted concentration of half-maximal effect); conditions: CHO-K1 GR-EFC translocation, beta-gal luminescence, 2 h
In short: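 CHO-K1 cells stably expressing nuclear-localized β-gal enzyme acceptor and GR fused C-terminally to the enzyme donor fragment; ligand-driven nuclear translocation restores β-gal by complementation. Compounds titrated up to 46 uM final, 2 h at 37 °C; luminescence read.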

[17] = target: Cytochrome P450 2C19 (Homo sapiens) (UniProt P33261); assay: qHTS Assay for Inhibitors and Substrates of Cytochrome P450 2C19 (AID 899); conditions: recombinant CYP2C19, luciferin-H EGE luminescence; series mostly up to 57.1 µM; note: % is set by controls: 0 for no effect and ±100 for the full control effect; nearly all actives have a fitted effect of over 60% in size
In short: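 Human CYP2C19 (5nM) with Luciferin-H EGE at 10uM (its KM) in 50mM KPO4 was preincubated with compound for 10 min at 37C. NADPH regeneration started a 60 min 37C reaction. Luciferin was read by luminescence, normalized to 57uM ketoconazole.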

[18] = target: 3',5'-cyclic-AMP phosphodiesterase 4B (Homo sapiens) (UniProt Q07343); assay: qHTS Assay for Inhibitors of PDE-IV (AID 607; active = well fitted activation curve with a large enough effect in the main read-out, with a control signal flat, not every such curve was filed as active; note: % of control where 0% means no effect); conditions: HEK293 ACTOne CNG channel cells, membrane potential fluorescence; series mostly up to 22.9 µM
In short: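 The readout is membrane depolarisation from a cAMP-sensing CNG channel, detected with a potential dye at ex 535/em 590. Cells were HEK293-derived (endogenous PDE-IV) at 1000 cells/well, titrated up to 22.9 uM final.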

[19] = target: Cytochrome P450 2D6 (Homo sapiens) (UniProt P10635); assay: qHTS Assay for Inhibitors and Substrates of Cytochrome P450 2D6 (AID 891); conditions: recombinant CYP2D6, luciferin-ME EGE luminescence; series mostly up to 57.1 µM; note: nearly all actives have a fitted effect of over 60% in size; note: potency is the fitted concentration of half-maximal effect
In short: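 Luminescent read-out of luciferin formed by 5 nM human CYP2D6 demethylating 30 uM Luciferin-ME EGE (Km level) over 60 min at room temperature after NADPH regeneration addition. Data normalized to full inhibition by 1.43 uM quinidine.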

Chain of Cytochrome P450 3A4 (Homo sapiens) (P08684 whole entry, looked up): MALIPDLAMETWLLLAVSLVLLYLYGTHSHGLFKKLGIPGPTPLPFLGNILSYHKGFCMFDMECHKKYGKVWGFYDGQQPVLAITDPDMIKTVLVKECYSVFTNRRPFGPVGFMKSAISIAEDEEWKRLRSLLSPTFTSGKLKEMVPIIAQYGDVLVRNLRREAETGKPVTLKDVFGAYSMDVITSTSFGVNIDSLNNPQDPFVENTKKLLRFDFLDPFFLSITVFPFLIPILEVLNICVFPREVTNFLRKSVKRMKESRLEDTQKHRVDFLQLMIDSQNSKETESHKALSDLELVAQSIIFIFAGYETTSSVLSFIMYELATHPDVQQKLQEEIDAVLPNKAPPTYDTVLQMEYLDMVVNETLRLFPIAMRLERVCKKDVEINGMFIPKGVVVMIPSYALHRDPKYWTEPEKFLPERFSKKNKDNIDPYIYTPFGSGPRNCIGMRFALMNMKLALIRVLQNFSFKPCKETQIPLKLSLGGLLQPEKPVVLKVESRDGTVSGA
Chain of Glucocorticoid receptor (Homo sapiens) (P04150 whole entry, looked up, the tested form may be a part): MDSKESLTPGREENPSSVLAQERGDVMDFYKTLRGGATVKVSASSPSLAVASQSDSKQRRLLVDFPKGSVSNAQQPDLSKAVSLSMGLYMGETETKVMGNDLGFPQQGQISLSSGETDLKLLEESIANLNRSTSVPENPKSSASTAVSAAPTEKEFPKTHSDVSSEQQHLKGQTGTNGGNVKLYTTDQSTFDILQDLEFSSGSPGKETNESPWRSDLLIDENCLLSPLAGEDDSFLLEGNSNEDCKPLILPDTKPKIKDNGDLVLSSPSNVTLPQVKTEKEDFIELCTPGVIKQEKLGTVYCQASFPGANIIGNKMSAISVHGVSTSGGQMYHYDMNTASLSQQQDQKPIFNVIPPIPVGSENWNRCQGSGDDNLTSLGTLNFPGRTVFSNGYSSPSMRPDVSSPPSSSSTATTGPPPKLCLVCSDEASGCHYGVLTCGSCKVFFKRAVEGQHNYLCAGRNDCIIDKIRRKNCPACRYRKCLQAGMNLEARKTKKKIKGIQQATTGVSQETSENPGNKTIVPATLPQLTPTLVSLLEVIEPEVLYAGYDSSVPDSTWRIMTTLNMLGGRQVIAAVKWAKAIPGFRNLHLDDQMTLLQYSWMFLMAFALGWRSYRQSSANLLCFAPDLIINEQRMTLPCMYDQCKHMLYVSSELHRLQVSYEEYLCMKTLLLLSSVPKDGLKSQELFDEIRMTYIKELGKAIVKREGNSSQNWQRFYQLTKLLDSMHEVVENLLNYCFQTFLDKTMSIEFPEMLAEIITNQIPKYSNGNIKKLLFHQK
Chain of Cytochrome P450 2D6 (Homo sapiens) (P10635 whole entry, looked up): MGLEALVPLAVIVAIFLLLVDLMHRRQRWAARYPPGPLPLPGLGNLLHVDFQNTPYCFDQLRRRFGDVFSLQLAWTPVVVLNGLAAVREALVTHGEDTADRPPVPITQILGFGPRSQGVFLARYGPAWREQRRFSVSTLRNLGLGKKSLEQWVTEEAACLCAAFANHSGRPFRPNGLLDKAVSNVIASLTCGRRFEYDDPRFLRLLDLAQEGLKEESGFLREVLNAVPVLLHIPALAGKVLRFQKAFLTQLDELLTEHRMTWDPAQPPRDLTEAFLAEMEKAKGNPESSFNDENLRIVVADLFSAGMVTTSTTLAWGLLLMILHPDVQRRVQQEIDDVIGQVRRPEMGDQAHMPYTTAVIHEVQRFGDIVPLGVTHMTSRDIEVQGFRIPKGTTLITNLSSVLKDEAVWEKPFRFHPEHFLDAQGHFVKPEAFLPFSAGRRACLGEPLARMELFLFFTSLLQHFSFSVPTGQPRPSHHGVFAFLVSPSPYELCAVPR
Chain of 3',5'-cyclic-AMP phosphodiesterase 4B (Homo sapiens) (Q07343 whole entry, looked up): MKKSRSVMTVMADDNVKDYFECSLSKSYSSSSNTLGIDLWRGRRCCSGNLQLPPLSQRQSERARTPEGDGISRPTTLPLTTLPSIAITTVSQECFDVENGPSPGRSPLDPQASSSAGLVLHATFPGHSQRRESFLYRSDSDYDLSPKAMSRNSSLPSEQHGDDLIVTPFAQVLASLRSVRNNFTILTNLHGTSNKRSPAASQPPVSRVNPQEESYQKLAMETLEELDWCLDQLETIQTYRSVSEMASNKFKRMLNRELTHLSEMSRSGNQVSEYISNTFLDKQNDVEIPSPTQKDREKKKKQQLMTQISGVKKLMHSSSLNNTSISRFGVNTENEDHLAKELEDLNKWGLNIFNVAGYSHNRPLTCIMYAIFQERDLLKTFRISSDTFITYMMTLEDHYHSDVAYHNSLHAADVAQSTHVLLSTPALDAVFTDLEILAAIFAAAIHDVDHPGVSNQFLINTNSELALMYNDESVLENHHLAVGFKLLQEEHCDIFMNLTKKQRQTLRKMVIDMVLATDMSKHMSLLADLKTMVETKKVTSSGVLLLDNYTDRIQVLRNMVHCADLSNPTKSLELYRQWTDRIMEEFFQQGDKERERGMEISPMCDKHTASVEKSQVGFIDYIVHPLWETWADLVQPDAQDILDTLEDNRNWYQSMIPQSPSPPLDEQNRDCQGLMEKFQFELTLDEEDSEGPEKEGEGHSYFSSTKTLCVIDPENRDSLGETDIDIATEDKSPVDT
Chain of Cytochrome P450 2C19 (Homo sapiens) (P33261 whole entry, looked up): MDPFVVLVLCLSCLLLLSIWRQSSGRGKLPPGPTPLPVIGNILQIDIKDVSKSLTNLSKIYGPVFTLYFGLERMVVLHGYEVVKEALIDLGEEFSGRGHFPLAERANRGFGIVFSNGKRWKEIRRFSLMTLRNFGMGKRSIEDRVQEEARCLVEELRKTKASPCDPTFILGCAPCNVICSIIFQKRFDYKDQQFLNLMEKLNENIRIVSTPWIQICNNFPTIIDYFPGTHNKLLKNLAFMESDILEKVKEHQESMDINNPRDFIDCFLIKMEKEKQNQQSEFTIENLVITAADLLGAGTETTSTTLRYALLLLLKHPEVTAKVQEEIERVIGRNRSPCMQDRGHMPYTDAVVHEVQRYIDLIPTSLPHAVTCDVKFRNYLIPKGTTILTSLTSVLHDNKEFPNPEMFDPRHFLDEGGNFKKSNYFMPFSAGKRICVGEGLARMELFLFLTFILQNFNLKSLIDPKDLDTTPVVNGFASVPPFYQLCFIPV
Chain of Cytochrome P450 1A2 (Homo sapiens) (P05177 whole entry, looked up): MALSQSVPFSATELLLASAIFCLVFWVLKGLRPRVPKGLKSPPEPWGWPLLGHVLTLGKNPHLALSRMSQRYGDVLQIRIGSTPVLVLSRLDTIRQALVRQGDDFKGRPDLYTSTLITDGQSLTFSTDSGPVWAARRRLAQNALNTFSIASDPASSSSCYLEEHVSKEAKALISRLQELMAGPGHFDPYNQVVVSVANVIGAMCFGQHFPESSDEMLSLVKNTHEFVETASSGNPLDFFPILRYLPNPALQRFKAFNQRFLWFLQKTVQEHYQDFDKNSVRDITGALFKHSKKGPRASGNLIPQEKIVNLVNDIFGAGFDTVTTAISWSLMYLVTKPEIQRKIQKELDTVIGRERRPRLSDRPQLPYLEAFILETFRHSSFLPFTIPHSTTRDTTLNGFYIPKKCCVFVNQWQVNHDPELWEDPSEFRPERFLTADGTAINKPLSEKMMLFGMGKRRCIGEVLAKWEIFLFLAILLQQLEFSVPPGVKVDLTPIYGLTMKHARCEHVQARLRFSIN

FC(F)(F)c1ccc(Cl)cc1
inactive: Potency [1] > 92 µM | Potency [2] > 92 µM | Potency [3] > 92 µM | Potency [4] > 92 µM | outcome [5] | Potency [6] | Potency [7] | outcome [8] | outcome [9] | Potency [10] | Potency [11] | Potency [12] | activation [13] 0.0226% and 0.781%

c1ccc2cc3c(cc2c1)-c1cccc2cccc-3c12
active: Potency [13] 2.82 µM and 2.51 µM
inactive: Potency [1] > 92 µM | Potency [2] > 92 µM | Potency [3] > 92 µM | Potency [4] > 92 µM | Potency [6] | Potency [7] | outcome [8] | outcome [9] | Potency [10] | Potency [11] | Potency [12]

C#CCO
inactive: Potency [1] > 92 µM | Potency [2] > 92 µM | Potency [3] > 92 µM | Potency [4] > 92 µM | outcome [5] | Potency [6] | Potency [7] | outcome [8] | outcome [9] | Potency [10] | Potency [11] | Potency [12] | activation [13] 1.07%

C=C(CC1(C(C)NP(=O)(c2ccccc2)c2ccccc2)CC1)c1ccccc1 (stereo unspecified)
inactive: outcome [5]
active: Potency [14] 15.8 µM | Potency [10] 3.98 µM

ClC1=C(Cl)C2(Cl)C3C(Cl)C(Cl)CC3C1(Cl)C2(Cl)Cl (stereo unspecified)
active: Potency [2] 60.7 µM | Potency [10] 15.8 µM
inactive: Potency [7] | Potency [11]

O=[N+]([O-])C(Br)Br
inactive: Potency [6] | outcome [8] | outcome [9] | Potency [10] | Potency [11] | activation [13] 1.61%
active: Potency [2] 24.4 µM | Potency [12] 25.1 µM

[Cd+2].[Cl-].[Cl-]
active: Potency [6] 12.6 µM
inactive: Potency [3] > 92 µM | outcome [8] | outcome [9] | Potency [12] | activation [13] 0.0733%

COc1ccc2c(c1O)-c1c(OC)c(OC)cc3c1[C@@H](C2)N(C)CC3
inactive: Potency [15] > 46 µM | Potency [16] > 46 µM | Potency [10] | Potency [17]

C=C(C)[C@H]1[C@H]2OC(=O)[C@@H]1[C@]1(O)C[C@H]3O[C@]34C(=O)O[C@H]2[C@]14C
inactive: Potency [15] > 46 µM | Potency [16] > 46 µM | outcome [18]

C[C@@]12CCC[C@](C)(C(=O)O)[C@@H]1CCc1ccc(O)cc12
inactive: Potency [16] > 46 µM | outcome [5] | Potency [19] | Potency [17]

CC[C@H](CO)NC(=O)[C@H]1C=C2c3cccc4[nH]cc(c34)C[C@H]2N(C)C1
inactive: Potency [16] > 46 µM | outcome [5] | outcome [18]

CC(C)[C@H]1C(=O)N2CCC[C@@H]2[C@]2(O)O[C@@](NC(=O)[C@H]3C=C4c5cccc6[nH]cc(c56)C[C@H]4N(C)C3)(C(C)C)C(=O)N12
inactive: Potency [15] > 46 µM | Potency [16] > 46 µM | Potency [19]

C[C@@H]1O[C@@H](O[C@H]2C[C@@H](O)[C@]3(CO)[C@@H]4[C@@H](O)C[C@]5(C)[C@H]([C@@H]6COC(=O)C6)CC[C@@]5(O)[C@H]4CC[C@@]3(O)C2)[C@H](O)[C@H](O)[C@@H]1O
inactive: Potency [15] > 46 µM | Potency [16] > 46 µM | outcome [18]

C[C@H]1CC[C@@H]2[C@@H](C)C(=O)O[C@H]3O[C@@]4(C)CC[C@@H]1[C@]32OO4
inactive: Potency [16] > 46 µM | outcome [5] | outcome [18]

CCN(CC)c1ncnc2c1ncn2[C@@H]1O[C@@H](COP(=O)(O)OP(=O)(O)C(Br)(Br)P(=O)(O)O)[C@H](O)[C@H]1O
active: Potency [19] 0.631 µM
inactive: Potency [16] > 46 µM | outcome [5] | outcome [18]
